Assay results from PubChem BioAssay AID1159580 (chemical genetic matrix, 2015).
Hit rate of the full screen: of about 5,500 compounds, about 2,000 (36%) were called active. Inconclusive results (about 18%) are left out. Rule as the data show it: active = normalized growth mostly below about 0.91 (no sharp cut-off); inconclusive = no clear call, values can overlap the other calls; inactive = mostly above about 0.92. The list shows a part of the results.

Assay: chemical genetic growth profiling, strain panel (AID 1159580);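 also: tested at 20 µM; growth read once vehicle control cultures reached saturation at 30 °C; 1 = growth at the plate median or of vehicle wells; lower values mean less growth of the strain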
Details: growth OD
[1] = S. cerevisiae deletion strains, locus YDR150W, strain NUM1, hits give low values
[2] = S. cerevisiae deletion strains, locus YGR078C, strain PAC10, hits give low values
[3] = S. cerevisiae deletion strains, locus YJR075W, strain HOC1, hits give low values
[4] = S. cerevisiae deletion strains, locus YNL128W, strain TEP1, hits give low values
[5] = S. cerevisiae deletion strains, locus YPL241C, strain CIN2, hits give low values

Measured: normalized growth

CC(=O)C1CCC2C3CC(=O)C4=CC(=O)CCC4(C)C3CCC12C (centres undefined)
inactive: S. cerevisiae deletion strains, locus YAL013W, strain DEP1, hits give low values 0.971 | S. cerevisiae deletion strains, locus YBR021W, strain FUR4, hits give low values 0.995 | S. cerevisiae deletion strains, locus YBR229C, strain ROT2, hits give low values 0.955 | S. cerevisiae deletion strains, locus YCL029C, strain bik1, hits give low values 0.972 | S. cerevisiae deletion strains, locus YDL035C, strain GPR1, hits give low values 0.971 | S. cerevisiae deletion strains, locus YDL074C, strain BRE1, hits give low values 0.875 | S. cerevisiae deletion strains, locus YDL101C, strain DUN1, hits give low values 0.935 | S. cerevisiae deletion strains, locus YDL134C, strain PPH21, hits give low values 0.976 | S. cerevisiae deletion strains, locus YDL185W, strain tfp1, hits give low values 0.946 | S. cerevisiae deletion strains, locus YDL192W, strain arf1, hits give low values 0.982 | S. cerevisiae deletion strains, locus YDR101C, strain arx1, hits give low values 0.99 | [1] 0.95 | S. cerevisiae deletion strains, locus YDR162C, strain NBP2, hits give low values 0.866 | S. cerevisiae deletion strains, locus YDR318W, strain mcm21, hits give low values 0.996 | S. cerevisiae deletion strains, locus YDR388W, hits give low values 0.983 | S. cerevisiae deletion strains, locus YDR502C, strain sam2, hits give low values 0.95 | S. cerevisiae deletion strains, locus YEL061C, strain CIN8, hits give low values 0.981 | S. cerevisiae deletion strains, locus YER110C, hits give low values 0.971 | S. cerevisiae deletion strains, locus YER155C, strain BEM2, hits give low values 1 | S. cerevisiae deletion strains, locus YER167W, strain BCK2, hits give low values 0.995 | S. cerevisiae deletion strains, locus YGL078C, strain dbp3, hits give low values 0.979 | S. cerevisiae deletion strains, locus YGL086W, strain mad1, hits give low values 1.01 | S. cerevisiae deletion strains, locus YGL248W, strain PDE1, hits give low values 0.967 | [2] 0.928 | S. cerevisiae deletion strains, locus YGR135W, strain pre9, hits give low values 0.926 | S. cerevisiae deletion strains, locus YGR229C, strain SMI1, hits give low values 1.03 | S. cerevisiae deletion strains, locus YGR252W, strain gcn5, hits give low values 1.02 | S. cerevisiae deletion strains, locus YHR030C, strain SLT2, hits give low values 0.995 | S. cerevisiae deletion strains, locus YHR079C, strain IRE1 (second series), hits give low values 0.984 | S. cerevisiae deletion strains, locus YHR094C, strain hxt1, hits give low values 0.982 | S. cerevisiae deletion strains, locus YHR129C, strain ARP1, hits give low values 0.985 | S. cerevisiae deletion strains, locus YHR200W, strain rpn10, hits give low values 0.982 | S. cerevisiae deletion strains, locus YIL066C, strain RNR3, hits give low values 0.948 | S. cerevisiae deletion strains, locus YIL073C, strain SPO22, hits give low values 0.99 | S. cerevisiae deletion strains, locus YIL125W, strain kgd1, hits give low values 0.983 | S. cerevisiae deletion strains, locus YIR030C, strain dcg1, hits give low values 0.982 | S. cerevisiae deletion strains, locus YJL095W, strain BCK1, hits give low values 0.965 | S. cerevisiae deletion strains, locus YJL134W, strain LCB3, hits give low values 0.975 | S. cerevisiae deletion strains, locus YJL168C, strain set2, hits give low values 0.978 | S. cerevisiae deletion strains, locus YJL187C, strain SWE1 (second series), hits give low values 0.931 | S. cerevisiae deletion strains, locus YJR043C, strain POL32, hits give low values 1.01 | [3] 0.953 | S. cerevisiae deletion strains, locus YKL009W, strain mrt4, hits give low values 0.968 | S. cerevisiae deletion strains, locus YKL068W, hits give low values 0.982 | S. cerevisiae deletion strains, locus YKL085W, strain MDH1 (second series), hits give low values 0.943 | S. cerevisiae deletion strains, locus YKL085W, strain MDH1, hits give low values 0.943 | S. cerevisiae deletion strains, locus YKL190W, strain CNB1, hits give low values 0.964 | S. cerevisiae deletion strains, locus YKR001C, strain vps1, hits give low values 0.971 | S. cerevisiae deletion strains, locus YLR039C, strain RIC1, hits give low values 0.735 | S. cerevisiae deletion strains, locus YLR058C, strain SHM2, hits give low values 0.971 | S. cerevisiae deletion strains, locus YLR102C, strain apc9, hits give low values 0.971 | S. cerevisiae deletion strains, locus YLR262C, strain YPT6, hits give low values 0.749 | S. cerevisiae deletion strains, locus YLR268W, strain sec22, hits give low values 0.928 | S. cerevisiae deletion strains, locus YLR330W, strain CHS5, hits give low values 0.989 | S. cerevisiae deletion strains, locus YLR342W, strain FKS1 (second series), hits give low values 1.01 | S. cerevisiae deletion strains, locus YLR371W, strain rom2, hits give low values 0.986 | S. cerevisiae deletion strains, locus YLR418C, strain cdc73, hits give low values 0.862 | S. cerevisiae deletion strains, locus YML016C, strain PPZ1, hits give low values 0.979 | S. cerevisiae deletion strains, locus YML032C, strain rad52, hits give low values 1.01 | S. cerevisiae deletion strains, locus YML124C, strain tub3, hits give low values 0.998 | S. cerevisiae deletion strains, locus YMR078C, strain ctf18, hits give low values 0.968 | S. cerevisiae deletion strains, locus YMR223W, strain ubp8, hits give low values 1 | S. cerevisiae deletion strains, locus YMR263W, strain SAP30, hits give low values 0.936 | S. cerevisiae deletion strains, locus YMR307W, strain GAS1, hits give low values 1.01 | S. cerevisiae deletion strains, locus YNL067W, strain RPL9B, hits give low values 0.936 | [4] 0.924 | S. cerevisiae deletion strains, locus YNL153C, strain GIM3, hits give low values 0.922 | S. cerevisiae deletion strains, locus YNL233W, strain BNI4, hits give low values 0.972 | S. cerevisiae deletion strains, locus YNL250W, strain rad50, hits give low values 0.948 | S. cerevisiae deletion strains, locus YNL271C, strain bni1, hits give low values 0.983 | S. cerevisiae deletion strains, locus YNL298W, strain CLA4, hits give low values 0.968 | S. cerevisiae deletion strains, locus YNL307C, strain MCK1, hits give low values 0.971 | S. cerevisiae deletion strains, locus YNL322C, strain KRE1, hits give low values 0.977 | S. cerevisiae deletion strains, locus YNR052C, strain pop2, hits give low values 0.989 | S. cerevisiae deletion strains, locus YOL006C, strain TOP1, hits give low values 0.846 | S. cerevisiae deletion strains, locus YOL012C, strain htz1 0.923 | S. cerevisiae deletion strains, locus YOL147C, strain pex11, hits give low values 0.99 | S. cerevisiae deletion strains, locus YOR061W, strain CKA2, hits give low values 0.942 | S. cerevisiae deletion strains, locus YOR069W, strain VPS5, hits give low values 0.975 | S. cerevisiae deletion strains, locus YOR136W, strain idh2, hits give low values 0.984 | S. cerevisiae deletion strains, locus YOR144C, strain elg1, hits give low values 0.988 | S. cerevisiae deletion strains, locus YOR184W, strain ser1, hits give low values 0.959 | S. cerevisiae deletion strains, locus YOR316C, strain cot1, hits give low values 0.968 | S. cerevisiae deletion strains, locus YPL055C, strain LGE1, hits give low values 0.852 | [5] 0.974 | S. cerevisiae deletion strains, locus YPR119W, strain clb2, hits give low values 0.99 | S. cerevisiae deletion strains, locus YPR141C, strain kar3, hits give low values 0.957 | S. cerevisiae deletion strains, locus YPR163C, strain tif3, hits give low values 0.967 | S. cerevisiae deletion strains, locus YPR167C, strain met16, hits give low values 0.979 | S. cerevisiae deletion strains, strain wtn01, hits give low values 0.951 | S. cerevisiae strains, strain wild type, hits give low values 0.972

C[C@]12CCC(=O)C=C1CC[C@@H]1[C@@H]2CC[C@]2(C)C(=O)CC[C@@H]12
inactive: S. cerevisiae deletion strains, locus YAL040C, strain CLN3, hits give low values 1.01 | S. cerevisiae deletion strains, locus YCL061C, strain MRC1 (second series), hits give low values 0.994 | [1] 0.988 | S. cerevisiae deletion strains, locus YDR363W, strain ESC2, hits give low values 0.999 | S. cerevisiae deletion strains, locus YER002W, strain NOP16, hits give low values 0.99 | [2] 0.987 | [3] 0.991 | [4] 0.996 | S. cerevisiae deletion strains, locus YNL175C, strain NOP13, hits give low values 0.997 | S. cerevisiae deletion strains, locus YNL197C, strain WHI3, hits give low values 0.997 | S. cerevisiae deletion strains, locus YNL224C, strain SQS1, hits give low values 1.01 | S. cerevisiae deletion strains, locus YOR083W, strain WHI5 (second series), hits give low values 0.924 | [5] 0.997
